Test results from PubChem BioAssay (Tox21).
Activity calls are given as the source filed them. Unless noted, calls come from the whole dose curve; as a rule, active = well fitted curve in the direction sought with a large enough effect in the repeat runs; inconclusive = weak or mixed curves; inactive = no such curve, though single readings can be large; an effect the other way counts as inactive or inconclusive.

How the values were obtained:
[1] = qHTS assay to identify small molecule antagonists of the thyroid receptor (TR) signaling pathway - cell viability counter screen (AID 743064); note: nearly all actives have a fitted effect of over 50% in size; note: potency is the fitted concentration of half-maximal effect
How it was run: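 GH3.TRE-Luc cells, 4 h pre-plating; cpd + T3 1 nM final; 37 °C 23.5 h; CellTiter-Fluor 30 min; fluorescence read.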

[2] = qHTS assay to identify small molecule antagonists of the thyroid receptor (TR) signaling pathway (AID 743065); note: nearly all actives have a fitted effect of over 55% in size; note: potency is the fitted concentration of half-maximal effect
How it was run: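 GH3.TRE-Luc rat pituitary cells (two TREs driving luciferase) were dosed with compound, then stimulated with 1 nM T3 (final) for 23.5 h at 37 C. ONE-Glo luminescence was the read-out, with CellTiter-Fluor fluorescence as the cytotoxicity counter-screen.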

[3] = qHTS assay to identify small molecule antagonists of the estrogen receptor alpha (ER-alpha) signaling pathway - cell viability counter screen (AID 743074; calls by dose curve; note: nearly all actives have a fitted effect of over 45% in size; note: potency is the fitted concentration of half-maximal effect)
[4] = target: Estrogen receptor (Homo sapiens) (UniProt P03372); experiment: qHTS assay to identify small molecule agonists of the estrogen receptor alpha (ER-alpha) signaling pathway (AID 743075; calls by dose curve; note: potency is the fitted concentration of half-maximal effect)
Chain of Estrogen receptor (Homo sapiens) (P03372 whole entry, looked up): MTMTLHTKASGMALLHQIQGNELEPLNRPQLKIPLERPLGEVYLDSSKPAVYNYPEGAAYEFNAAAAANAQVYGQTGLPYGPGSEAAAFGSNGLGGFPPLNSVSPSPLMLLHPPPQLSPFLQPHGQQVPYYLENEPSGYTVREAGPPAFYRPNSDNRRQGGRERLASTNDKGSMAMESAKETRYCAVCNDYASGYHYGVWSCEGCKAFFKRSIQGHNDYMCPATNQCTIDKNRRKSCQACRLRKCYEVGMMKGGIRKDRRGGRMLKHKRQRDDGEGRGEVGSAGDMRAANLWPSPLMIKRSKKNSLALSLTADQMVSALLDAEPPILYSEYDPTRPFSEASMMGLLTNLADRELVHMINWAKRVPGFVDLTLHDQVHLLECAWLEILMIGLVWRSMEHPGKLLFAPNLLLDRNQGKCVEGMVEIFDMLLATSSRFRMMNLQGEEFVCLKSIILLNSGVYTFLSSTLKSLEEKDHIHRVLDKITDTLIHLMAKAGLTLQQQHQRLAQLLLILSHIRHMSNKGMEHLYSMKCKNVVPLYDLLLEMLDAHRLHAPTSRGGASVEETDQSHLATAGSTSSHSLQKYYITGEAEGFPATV

[5] = qHTS assay to identify small molecule antagonists of the estrogen receptor alpha (ER-alpha) signaling pathway using the BG1 cell line (AID 743080; calls by dose curve;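 note: BG1 cells stimulated with 17beta-estradiol alongside compound; nearly all actives have a fitted effect of over 25% in size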; note: potency is the fitted concentration of half-maximal effect)
How it was run: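 BG1-Luc-4E2 cells (endogenous full-length ER-alpha, stable 4×ERE-luciferase) were starved 5 days in phenol-red-free medium with 10% charcoal-stripped FBS, plated 24 h, then given compound plus 17beta-estradiol for 21.5 h at 37 C; ONE-Glo luminescence read after 30 min.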

Aromatase (Homo sapiens) = Aromatase (Homo sapiens) (UniProt P11511); experiment: qHTS assay to identify aromatase inhibitors (AID 743083); note: nearly all actives have a fitted effect of over 55% in size; note: potency is the fitted concentration of half-maximal effect
Chain of Aromatase (Homo sapiens) (P11511 whole entry, looked up): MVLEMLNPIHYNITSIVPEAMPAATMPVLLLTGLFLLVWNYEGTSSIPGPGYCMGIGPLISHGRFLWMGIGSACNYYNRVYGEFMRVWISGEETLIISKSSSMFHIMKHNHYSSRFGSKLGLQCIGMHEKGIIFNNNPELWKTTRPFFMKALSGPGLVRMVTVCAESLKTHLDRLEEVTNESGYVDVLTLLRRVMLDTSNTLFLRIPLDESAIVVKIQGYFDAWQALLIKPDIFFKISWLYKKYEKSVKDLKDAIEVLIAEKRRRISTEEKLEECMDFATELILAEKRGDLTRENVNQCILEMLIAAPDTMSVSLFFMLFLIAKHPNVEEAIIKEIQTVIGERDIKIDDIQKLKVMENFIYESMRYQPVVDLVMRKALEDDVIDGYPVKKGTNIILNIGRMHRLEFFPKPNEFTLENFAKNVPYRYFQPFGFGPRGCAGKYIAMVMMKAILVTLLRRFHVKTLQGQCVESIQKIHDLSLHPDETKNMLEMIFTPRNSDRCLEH

[6] = qHTS assay to identify aromatase inhibitors - cell viability counter screen (AID 743084);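 note: cells stimulated with testosterone during compound exposure; nearly all actives have a fitted effect of over 55% in size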; note: potency is the fitted concentration of half-maximal effect
[7] = target: Aryl hydrocarbon receptor (Homo sapiens) (UniProt P35869); experiment: qHTS assay to identify small molecule that activate the aryl hydrocarbon receptor (AhR) signaling pathway (AID 743085); note: nearly all actives have a fitted effect of over 15% in size; note: potency is the fitted concentration of half-maximal effect;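 for activation: HG2L7.5c1 human HepG2 liver cells with stably integrated DRE-driven firefly reporter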
Chain of Aryl hydrocarbon receptor (Homo sapiens) (P35869 whole entry, looked up): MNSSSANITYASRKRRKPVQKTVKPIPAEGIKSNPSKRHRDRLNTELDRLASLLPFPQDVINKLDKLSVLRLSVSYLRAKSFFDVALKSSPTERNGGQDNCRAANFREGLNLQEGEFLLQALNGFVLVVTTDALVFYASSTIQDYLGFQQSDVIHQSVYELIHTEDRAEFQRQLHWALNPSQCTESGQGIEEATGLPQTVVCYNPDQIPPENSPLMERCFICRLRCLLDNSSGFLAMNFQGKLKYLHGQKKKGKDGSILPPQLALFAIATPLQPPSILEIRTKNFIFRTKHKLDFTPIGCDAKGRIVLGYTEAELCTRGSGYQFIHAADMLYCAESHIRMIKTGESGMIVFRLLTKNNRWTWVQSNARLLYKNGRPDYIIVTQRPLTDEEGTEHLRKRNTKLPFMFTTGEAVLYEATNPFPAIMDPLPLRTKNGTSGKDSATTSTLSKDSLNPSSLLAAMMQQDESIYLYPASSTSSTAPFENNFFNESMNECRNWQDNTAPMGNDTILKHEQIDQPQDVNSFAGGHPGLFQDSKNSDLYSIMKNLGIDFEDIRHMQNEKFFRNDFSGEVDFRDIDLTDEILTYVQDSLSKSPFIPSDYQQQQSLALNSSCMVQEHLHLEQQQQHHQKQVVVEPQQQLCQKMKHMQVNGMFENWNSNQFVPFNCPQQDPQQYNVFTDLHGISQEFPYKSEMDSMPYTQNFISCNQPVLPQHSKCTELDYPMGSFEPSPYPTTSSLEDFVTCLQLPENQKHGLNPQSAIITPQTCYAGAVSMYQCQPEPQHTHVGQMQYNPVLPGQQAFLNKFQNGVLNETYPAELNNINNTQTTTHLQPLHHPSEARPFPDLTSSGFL
How it was run: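 Luminescence read-out: ONE-Glo reagent, 30 min at room temperature, in HG2L7.5c1 HepG2 reporter cells treated 24 h at 37C. Viability was measured beforehand by CellTiter-Fluor fluorescence after 30 min at 37C.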

[8] = qHTS assay to identify small molecule that activate the aryl hydrocarbon receptor (AhR) signaling pathway - cell viability counter screen (AID 743086); note: nearly all actives have a fitted effect of over 45% in size; note: potency is the fitted concentration of half-maximal effect
How it was run: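 HepG2-AhR-luc (HG2L7.5c1) cells, 4000/well, treated 24 h at 37 C with compound; viability measured as CellTiter-Fluor fluorescence after 30 min in the same wells as the luciferase read.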

[9] = qHTS assay to identify small molecule phospholipidosis (PLD) inducers (AID 1259344; active = well fitted curve in the direction sought with a large enough effect; inconclusive = small, poorly fitted or top-dose-only effect, or another doubt; inactive = no such curve, though single readings can be large; an effect the other way counts as inactive or inconclusive)
How it was run: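 Image-based: LipidTOX Red pit count/intensity per well and per cell; HepG2, 24 h compound at 37 C, PFA fixation, Hoechst counterstain.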

[10] = tested on: thyroid hormone receptor (rat, GH3 cells); experiment: qHTS assay to identify small molecule agonists of the thyroid receptor (TR) signaling pathway (AID 743066; calls by dose curve)
[11] = target: Estrogen receptor (Homo sapiens) (UniProt P03372); experiment: qHTS assay to identify small molecule antagonists of the estrogen receptor alpha (ER-alpha) signaling pathway (AID 743069; active = well fitted curve in the direction sought with a large enough effect in the signal ratio in the repeat runs, not every such curve was filed as active; inconclusive = weak or mixed curves, or effect the other way; inactive = no such curve, though single readings can be large or run the other way; the % refers to the signal ratio; note: potency is the fitted concentration of half-maximal effect)
How it was run: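 In this cell-based reporter format, GripTite HEK293 cells harbouring ER-alpha-UAS-bla were grown overnight with 2% charcoal-stripped FBS, dosed with DMSO-dissolved compounds, then challenged with 17beta-estradiol. After 18 hr at 37C, beta-lactamase activity was detected by FRET fluorescence.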

[12] = qHTS assay to identify small molecule antagonists of the estrogen receptor alpha (ER-alpha) signaling pathway using the BG1 cell line - cell viability counter screen (AID 743081);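 note: compound given together with 17beta-estradiol as the ER stimulus; nearly all actives have a fitted effect of over 45% in size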; note: potency is the fitted concentration of half-maximal effect
[13] = target: Peroxisome proliferator-activated receptor gamma (Homo sapiens) (UniProt P37231); experiment: qHTS assay to identify small molecule agonists of the peroxisome proliferator-activated receptor gamma (PPARg) signaling pathway (AID 743094; active = well fitted activation curve with a large enough effect in the signal ratio in the repeat runs, not every such curve was filed as active; inconclusive = weak or mixed curves, or effect the other way; inactive = no such curve, though single readings can be large or run the other way; the % refers to the signal ratio)
Chain of Peroxisome proliferator-activated receptor gamma (Homo sapiens) (P37231 whole entry, looked up): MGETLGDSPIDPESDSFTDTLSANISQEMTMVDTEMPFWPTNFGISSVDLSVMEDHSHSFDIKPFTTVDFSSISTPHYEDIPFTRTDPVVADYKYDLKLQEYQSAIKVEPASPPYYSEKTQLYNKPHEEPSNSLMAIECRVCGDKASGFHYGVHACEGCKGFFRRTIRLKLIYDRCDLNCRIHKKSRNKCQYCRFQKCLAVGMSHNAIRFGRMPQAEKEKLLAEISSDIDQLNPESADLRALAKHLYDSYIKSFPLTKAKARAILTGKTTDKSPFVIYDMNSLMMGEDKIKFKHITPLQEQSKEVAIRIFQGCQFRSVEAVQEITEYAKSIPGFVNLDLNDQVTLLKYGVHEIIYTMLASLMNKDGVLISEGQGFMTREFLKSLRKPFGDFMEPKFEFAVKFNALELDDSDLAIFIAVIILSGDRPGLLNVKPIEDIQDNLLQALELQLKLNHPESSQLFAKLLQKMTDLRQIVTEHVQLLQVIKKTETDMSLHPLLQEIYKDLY
How it was run: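 Cells from the PPARg UAS-bla HEK293H line are plated and incubated 5 h at 37C. Compounds in DMSO are pinned in and left 17 h at 37C. LiveBLAzer B/G substrate is then added for 1 h at room temperature before fluorescence is measured.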

[14] = target: Estrogen receptor (Homo sapiens) (UniProt P03372); experiment: qHTS assay to identify small molecule agonists of the estrogen receptor alpha (ER-alpha) signaling pathway using the BG1 cell line (AID 743079); conditions: BG1Luc4E2 cells, ERE-luciferase agonist, 22 h; activation: at 70.3 µM (top of the series); note: nearly all actives have a fitted effect of over 20% in size; note: potency is the fitted concentration of half-maximal effect
% is set by controls: 0 for no effect and ±100 for the full control effect.

C/C=C1\NC(=O)[C@H]2CSSCC/C=C/[C@H](CC(=O)N[C@H](C(C)C)C(=O)N2)OC(=O)C(C(C)C)NC1=O (some centres undefined)
active: Potency [1] 0.0119 µM | Potency [2] 0.0168 µM | Potency [3] 6.74 µM | Potency [4] 15.1 µM [inconclusive] | Potency [5] 0.0531 µM | Potency (Aromatase (Homo sapiens)) 0.0094 µM | Potency [6] 13.3 µM | Potency [8] 15 µM
inactive: Potency [7] | Potency [9]

COc1cc(NCCCC(C)N)c2ncccc2c1 (centres undefined)
active: Potency [1] 15 µM | Potency [12] 18.8 µM
inactive: Potency [10] | Potency [11] | Potency [3] | Potency [4] | Potency [8] | Potency [13] | Potency [9]

CCCCCCCC(=O)CC[C@@H]1[C@@H](C/C=C\CCCC(=O)OC(C)C)[C@@H](O)C[C@H]1O
active: Potency [1] 21.1 µM | Potency [2] 16.8 µM | Potency [3] 26.8 µM
inactive: Potency [4] | Potency [14] | Potency [5] | Potency [12] | Potency [6] | Potency [8] | Potency [13] | Potency [9]

CCC[C@@]1(CCc2ccccc2)CC(O)=C([C@H](CC)c2cccc(NS(=O)(=O)c3ccc(C(F)(F)F)cn3)c2)C(=O)O1
inactive: Potency [1] | Potency [10] | Potency [3] | Potency [12] | Potency (Aromatase (Homo sapiens)) | Potency [6] | Potency [8] | PLD induction [9] -4.07% [at 7.66 µM]

CCCC1([C@H](O)C/C=C/[C@H]2[C@H](O)CC(=O)[C@@H]2CCCCCCC(=O)OC)CCC1
active: Potency [1] 29.8 µM | Potency [2] 26.6 µM
inactive: Potency [3] | Potency [14] | Potency [5] | Potency [12] | Potency [7] | Potency [8] | PLD induction [9] 0.112% [at 7.66 µM]

CCC(c1ccccc1)c1noc(CCN(CC)CC)n1 (centres undefined)
inactive: Potency [1] | Potency [2] | Potency [10] | Potency [12] | Potency (Aromatase (Homo sapiens)) | Potency [6] | Potency [7] | Potency [8] | Potency [13] | Potency [9]

COC(=O)C1=C(C)NC(C)=C(C(=O)O[C@H]2CCN(Cc3ccccc3)C2)[C@H]1c1cccc([N+](=O)[O-])c1
active: Potency [1] 13.3 µM | Potency [2] 18.8 µM | Potency [11] 26.8 µM [inhibitor] | Potency [8] 29.8 µM
inactive: Potency [3] | Potency [4] | Potency [14] | Potency (Aromatase (Homo sapiens)) | Potency [7] | Potency [9]

CN1[C@@H]2CCC[C@H]1CC(NC(=O)c1nn(C)c3ccccc13)C2 (some centres undefined)
inactive: Potency [1] | Potency [10] | Potency [11] | Potency [3] | Potency [4] | Potency [14] | Potency [12] | Potency (Aromatase (Homo sapiens)) | Potency [7] | Potency [8] | Potency [13] | Potency [9]

CC(=O)O[C@H]1CC[C@@]2(C)C(=CC[C@@H]3[C@@H]2CC[C@]2(C)C(c4cccnc4)=CC[C@@H]32)C1
inactive: Potency [10] | Potency [11] | Potency [3] | Potency [5] | Potency [12] | Potency (Aromatase (Homo sapiens)) | Potency [6] | Potency [8] | Potency [13] | Potency [9]
active: Potency [1] 29.8 µM | Potency [4] 13.4 µM [activator] | Potency [14] 29.8 µM

CC(C(=O)O)c1ccc(C2CCCCC2)c2ccccc12 (centres undefined)
inactive: Potency [1] | Potency [10] | Potency [3] | Potency [4] | Potency [14] | Potency [5] | Potency [12] | Potency [6] | Potency [7] | Potency [8] | PLD induction [9] 0.703% [at 7.66 µM]

Cc1cccc(C)c1N(CCCc1cccnc1)C(=O)C(C)N (centres undefined)
active: Potency (Aromatase (Homo sapiens)) 5.96 µM
inactive: Potency [1] | Potency [10] | Potency [11] | Potency [3] | Potency [4] | Potency [14] | Potency [5] | Potency [12] | Potency [6] | Potency [7] | Potency [8] | Potency [13] | PLD induction [9] -1.49% [at 1.53 µM]

CCN(CC)c1ccc(C(=C2C=CC(=[N+](CC)CC)C=C2)c2ccccc2)cc1
active: Potency [1] 0.335 µM | Potency [2] 0.335 µM | Potency [3] 4.77 µM | Potency [5] 5.96 µM | Potency (Aromatase (Homo sapiens)) 3.35 µM | Potency [6] 7.5 µM
inactive: Potency [7] | Potency [9]

CC1(S(=O)(=O)O)CC(=O)c2ccccc2C1=O (centres undefined)
inactive: Potency [3] | Potency [12] | Potency [9]
active: Potency [1] 13.3 µM | Potency [2] 13.3 µM | Potency [5] 33.5 µM | Potency (Aromatase (Homo sapiens)) 26.6 µM | Potency [7] 10.6 µM

CCC(=O)Oc1ccc2c(c1)CC[C@@H]1[C@@H]2CC[C@]2(C)[C@@H](OC(=O)CC)CC[C@@H]12
inactive: Potency [2] | Potency [10] | Potency [3] | Potency [5] | Potency [12] | Potency [6] | Potency [7] | Potency [13] | Potency [9]
active: activation [14] 99.5%

CCCCCCCCCCCCCCCC(=O)OCCC1CCN(CCCN2c3ccccc3Sc3ccc(S(=O)(=O)N(C)C)cc32)CC1
inactive: Potency [2] | Potency [10] | Potency [3] | Potency (Aromatase (Homo sapiens)) | Potency [6] | Potency [7] | Potency [13] | Potency [9]

CO/N=C(\C(=O)N[C@@H]1C(=O)N2C(C(=O)OCOC(=O)C(C)(C)C)=C(/C=C\c3scnc3C)CS[C@H]12)c1csc(N)n1
inactive: Potency [2] | Potency [10] | Potency [11] | Potency [3] | Potency [4] | Potency [14] | Potency [12] | Potency (Aromatase (Homo sapiens)) | Potency [6] | Potency [7] | Potency [8] | Potency [13] | PLD induction [9] -0.933% [at 7.66 µM]
